Laboratory results reported in PubChem BioAssay (NCATS).
Results filed as inconclusive are left out. Unmarked numbers belong to inactive results. The call rests on the fitted dose curve; in most records, active means well fitted inhibition curve with a large enough effect; inconclusive means small, poorly fitted or top-dose-only effect; inactive means flat fitted curve, though single readings scatter.

The compounds below were run against Calcium and integrin-binding protein 1 (Homo sapiens) (UniProt Q99828) (assay: Primary qHTS for Identification of Calcium Integrin Binding Protein 1 (CIB1) Competitor (AID 1508620;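 further: GST tagged CIB1 binding a fluorescein labelled alphaIIb integrin peptide tracer; top concentration of the series differs between compounds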)). Conditions: CIB1-GST / FITC-alphaIIb peptide fluorescence polarization; series mostly up to 114 µM; activity change, negative = inhibition: at the top concentration.
Summary of the method: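 CIB1-GST (1 uM final) and compound incubated 15 min at room temperature before adding FITC-alphaIIb peptide tracer (100 nM final). Competition for binding read by fluorescence polarization (ex 480, em 540) after another 15 min at room temperature.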
On the % scale 0 is the no-effect control and ±100 the full control effect.

Calcium and integrin-binding protein 1 (Homo sapiens), sequence (Q99828 whole entry, looked up): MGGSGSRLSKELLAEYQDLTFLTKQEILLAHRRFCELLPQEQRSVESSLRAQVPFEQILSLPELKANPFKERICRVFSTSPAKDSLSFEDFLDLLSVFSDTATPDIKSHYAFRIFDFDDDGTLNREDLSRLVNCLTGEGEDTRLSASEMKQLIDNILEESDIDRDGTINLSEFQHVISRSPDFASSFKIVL

SMILES	activity change, negative = inhibition [%]
COc1ccc(C2Nc3ccccc3C(=O)N2Cc2ccc(C(C)(C)C)cc2)cc1COc1ccc(NC(C)=O)cc1 (stereo not given)	4.12
COc1cc(NC(=O)C(OC(=O)CNC(=O)c2ccccc2)c2ccccc2)cc(C(F)(F)F)c1 (stereo not given)	-2.04
O=c1cc(CN2CCCN(c3ccc(C(F)(F)F)cn3)CC2)nc2ccccn12	2.16
CC(=O)N1CCN(c2ccc(NCc3ccc(C)cc3)cc2)CC1	-13
COc1ccc(C2Nc3ccccc3C(=O)N2CCCN(C)C)cc1COc1c(C)cc(NC(C)=O)cc1C (stereo not given)	-0.308
